A short description of test [1]: SU-DIPG-VI glioma cell viability, MIPE4.0 library, CellTiter-Glo luminescence, qHTS (AID 1347066; cut-off not given, nearly all actives have AC50 up to about 30 µM;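 note: cells exposed to compound for 48 hours before readout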). The following applies: CellTiter-Glo ATP luminescence. For orientation: Cellular ATP, detected with luciferase, serves as a proxy for viable cell number.
Test [2] can be described thus: SU-DIPG-XXV glioma cell viability, MIPE5.0 library, qHTS (AID 1347068; cut-off not given, nearly all actives have IC50 up to about 30 µM). (In general: In qHTS, concentration-response curves come from the screen itself.)
Test [3] is described as follows: sensitizers of A549 cells to miR-34 induction, primary screen, imaging, A549 dox-inducible miR-34, nuclei and caspase counts (AID 1347080;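 active = compounds whose cell count with miR-34 switched on is under 0.7 times the count with it off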). The following applies: A549 miR-34 inducible, Hoechst nuclei count, 48 h.
The nature of test [4]: survival rescue of mitochondrial mutant cells in low glucose, primary screen, MELAS cybrids, Rieske KO mouse fibroblasts, CellTiter-Glo (AID 1508586).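 Note: z relative to plate mean and SD of compound and empty wells.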
Test [5] concerns the target NAD(+) hydrolase SARM1 (Homo sapiens) (UniProt Q6SZW1). As to the kind of experiment: SARM1 TIR NADase inhibitors, cell lysate, NAD-Glo luminescence (AID 1508614;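 active = compound whose remaining NAD level is above about 45 nM, limit read from the data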;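 note: higher remaining NAD means stronger inhibition of SARM1 NADase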). The settings on record: SAM-TIR HEK293T lysate NADase, at 1 µM, stronger effect = higher value.
Test [6] deals with Mitogen-activated protein kinase 7 (Homo sapiens) (UniProt Q13164). As to the kind of experiment: ERK5 transactivation activators in reporter cells, primary screen, cell-based, HTS (AID 1508626;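 active = luciferase signal above three times the same-plate solvent-only control wells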;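 note: luciferase driven by Gal4-ERK5 fusion binding five Gal4 sites before minimal TATA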). The settings on record: HeLa Gal4-ERK5 transactivation, 18 h, at 5 µM, stronger effect = higher value.
Chain of Mitogen-activated protein kinase 7 (Homo sapiens) (Q13164 whole entry, looked up, the tested form may be a part): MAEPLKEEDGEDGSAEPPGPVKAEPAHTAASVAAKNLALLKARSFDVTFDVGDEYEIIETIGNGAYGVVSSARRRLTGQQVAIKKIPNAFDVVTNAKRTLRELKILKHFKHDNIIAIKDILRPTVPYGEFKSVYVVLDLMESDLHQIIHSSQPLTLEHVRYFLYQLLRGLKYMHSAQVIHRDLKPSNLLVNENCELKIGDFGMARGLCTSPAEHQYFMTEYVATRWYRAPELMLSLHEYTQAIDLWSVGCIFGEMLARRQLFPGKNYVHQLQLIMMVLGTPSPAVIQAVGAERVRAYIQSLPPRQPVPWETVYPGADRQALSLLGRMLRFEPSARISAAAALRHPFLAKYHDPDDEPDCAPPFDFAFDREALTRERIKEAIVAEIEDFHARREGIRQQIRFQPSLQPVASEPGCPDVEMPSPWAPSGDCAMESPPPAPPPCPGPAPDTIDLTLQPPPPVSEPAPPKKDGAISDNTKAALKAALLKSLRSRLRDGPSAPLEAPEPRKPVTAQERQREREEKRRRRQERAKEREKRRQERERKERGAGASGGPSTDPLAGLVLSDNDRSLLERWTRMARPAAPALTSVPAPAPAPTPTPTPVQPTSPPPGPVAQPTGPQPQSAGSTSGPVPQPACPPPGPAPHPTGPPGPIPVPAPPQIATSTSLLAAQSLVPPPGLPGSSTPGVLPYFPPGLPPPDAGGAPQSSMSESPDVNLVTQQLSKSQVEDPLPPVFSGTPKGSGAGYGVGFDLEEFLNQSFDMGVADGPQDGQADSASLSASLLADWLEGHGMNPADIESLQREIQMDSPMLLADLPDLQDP
A short description of test [7]: viability rescue of complex I mutant cybrids, primary screen, cell-based, galactose medium, ATP luminescence (AID 1645843;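 active = z-score of at least 1.8 in each of two replicates, scored against plate mean and spread of sample wells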;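 note: positive z means more ATP and so rescue of galactose-driven cybrid death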). The following applies: complex I mutant cybrid cells, 72 h, stronger effect = higher value.
Test [8] in a line: phospholipid biosynthesis inhibitors in animal cells, primary screen, cell-based, LOPAC library, screen 4 (AID 1347384; call rule not given here). The following applies: phospholipid biosynthesis inhibition screen, at 10 µM.
Test [9] in a line: LFS_MB_P medulloblastoma growth inhibition, cell-based, chromothripsis tumors, cisplatin or BGB combos (AID 1671449; in the data active = inhibition above about 80%;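 note: cells exposed for 96 hours; 0% = vehicle DMSO and 100% = killing by high DMSO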). The settings on record: LFS_MB_P medulloblastoma cells.
Test [10] in a line: HDN33 neuroblastoma growth inhibition, cell-based, chromothripsis tumors, cisplatin or BGB combos (AID 1671450; in the data active = inhibition above about 80%;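 note: cells exposed to compound for four days; 0% = vehicle DMSO and 100% = cell killing by high DMSO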). The settings on record: HDN33 neuroblastoma cells, stronger effect = higher value.
Test [11] is described as follows: ICB984 medulloblastoma cell growth inhibition, synergistic combos for chromothripsis tumors, cisplatin or BGB combos (AID 1671451; call rule not given here;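 note: cells exposed for 96 hours before readout; 0% = vehicle DMSO and 100% = killing by high DMSO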). The following applies: ICB984 medulloblastoma cells, drug combinations, stronger effect = higher value.
A short description of test [12]: LFS_MB_1R medulloblastoma cell growth inhibition, synergistic combos for chromothripsis tumors, cisplatin or BGB combos (AID 1671452; in the data active = inhibition above about 80%;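 note: cells exposed for 96 hours before readout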). The settings on record: LFS_MB_1R medulloblastoma cells, stronger effect = higher value.
Test [13] is described as follows: HTB85 osteosarcoma cell growth inhibition, synergistic combos for chromothripsis tumors, BGB or cisplatin IC20 combos (AID 1671453; in the data active = inhibition above about 80%;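 note: cells exposed for 96 hours before readout; 0% = vehicle DMSO and 100% = high DMSO killing control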). The settings on record: HTB85 osteosarcoma cells, drug combinations, stronger effect = higher value.
Test [14] in a line: CRL2098 osteosarcoma cell growth inhibition, synergistic combos for chromothripsis tumors, BGB or cisplatin IC20 combos (AID 1671454; in the data active = inhibition above about 80%;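 note: cells exposed for 96 h before readout; 0% = vehicle DMSO and 100% = killing by high DMSO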). The following applies: CRL2098 osteosarcoma cells, drug combinations, stronger effect = higher value.
Test [15] can be described thus: HD-MB03 medulloblastoma cell growth inhibition, synergistic combos for chromothripsis tumors, BGB or cisplatin IC20 combos (AID 1671455; in the data active = inhibition above about 83%;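 note: 0% = vehicle DMSO and 100% = high DMSO as cytotoxic control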). The following applies: HD-MB03 medulloblastoma cells, stronger effect = higher value.
Where [16] appears, read: stronger effect = lower value, cell number ratio, induced over uninduced.
The mark [17] stands for this setting: measured here: relative caspase fold change +Dox/-Dox.
Setting [18] is: measured here: total cells with miR-34 induction, stronger effect = lower value.
The mark [19] stands for this setting: measured here: total cells without miR-34 induction.
[20] abbreviates: MELAS cybrid survival, CellTiter-Glo 48 h, stronger effect = higher value.
[21] abbreviates: Rieske KO mouse fibroblast survival, CellTiter-Glo 72 h.
Setting [22] is: measured here: combination with BGB IC40, at 0.05 µM.

“And” between values parts separate entries of the source, which are not always exact repeats. Identical values can stand only once. Results filed as inconclusive are left out. The source made the active and inactive calls.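 Rule for the calls, unless noted: active = mean z-score across replicates of 1.96 or higher in either the MELAS or the Rieske mutant cell line; inactive = the rest.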

Chain of NAD(+) hydrolase SARM1 (Homo sapiens) (Q6SZW1 whole entry, looked up, the tested form may be a part): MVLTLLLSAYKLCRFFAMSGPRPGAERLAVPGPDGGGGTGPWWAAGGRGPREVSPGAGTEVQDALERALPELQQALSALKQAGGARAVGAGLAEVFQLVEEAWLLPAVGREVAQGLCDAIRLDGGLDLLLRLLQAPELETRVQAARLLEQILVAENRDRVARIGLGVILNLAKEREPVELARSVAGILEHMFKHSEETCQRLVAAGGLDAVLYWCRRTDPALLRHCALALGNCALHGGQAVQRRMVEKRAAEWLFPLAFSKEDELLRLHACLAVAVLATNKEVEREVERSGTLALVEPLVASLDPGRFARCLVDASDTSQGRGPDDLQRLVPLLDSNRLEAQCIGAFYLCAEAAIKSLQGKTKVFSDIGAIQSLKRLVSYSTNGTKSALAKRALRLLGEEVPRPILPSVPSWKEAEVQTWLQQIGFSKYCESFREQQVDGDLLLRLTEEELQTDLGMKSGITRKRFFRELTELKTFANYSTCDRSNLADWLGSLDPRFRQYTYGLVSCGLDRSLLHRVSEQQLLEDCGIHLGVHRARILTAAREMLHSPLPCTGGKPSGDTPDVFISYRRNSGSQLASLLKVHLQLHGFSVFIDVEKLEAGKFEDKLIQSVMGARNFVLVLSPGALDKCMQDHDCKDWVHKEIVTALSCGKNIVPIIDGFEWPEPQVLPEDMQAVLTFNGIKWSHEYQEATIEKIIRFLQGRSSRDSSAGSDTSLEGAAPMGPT

For `CC(=O)Nc1ccc(O)cc1`, the call in test [1] and in [2] was inactive. In addition, the fold change was 0.829 (inactive) and 0.996 (inactive) and 0.866 (inactive) in test [3] (setting [16]); 0.925 and 0.621 and 1.43 in [3] (setting [17]). Moreover, the cell count in [3] (setting [18]) is 8180 and 9760 and 10200; in test [3] (setting [19]), 9870 and 9800 and 11800. Further, the results for the z-score in [4] (setting [20]), in test [4] (setting [21]) and in [7] were 0.35 (inactive), -0.0609 and -0.13 (inactive), respectively. For the same molecule, in test [5], the remaining NAD was 10 nM (inactive). Also, the luciferase signal in [6] is 40 AU (inactive).

Consider `O=C(N[C@H](CO)[C@H](O)c1ccc([N+](=O)[O-])cc1)C(Cl)Cl`, for which the molecule was classed as inactive in [1]. Also, the fold change in test [3] (setting [16]) is 0.94 (inactive) and 0.855 (inactive); in test [3] (setting [17]), 1.13 and 1.29. For the same molecule, the cell count is 8280 and 6420 in test [3] (setting [18]); 8810 and 7510 in test [3] (setting [19]). The z-score in test [4] (setting [20]) is -0.509 (inactive) and 0.536; in test [4] (setting [21]), -3.37 and 2.44; in test [7], -0.74 (inactive). In addition, the remaining NAD in test [5] was 10 nM (inactive). For the same molecule, in test [6], the luciferase signal was 88 AU (inactive).

In the case of `Cc1oncc1C(=O)Nc1ccc(C(F)(F)F)cc1`, the molecule was classed as inactive in test [1], in test [2] and in [8]. Besides, the z-score is -0.557 (inactive) and -0.339 (inactive) and -0.166 (inactive) in test [4] (setting [20]); 0.617 and 0.893 and 0.301 in test [4] (setting [21]); 1.22 (inactive) and 1.26 (inactive) and 0.055 (inactive) in test [7]. Also, in test [5], the remaining NAD is 10 nM (inactive). For the same molecule, in test [6], the luciferase signal is 120 AU (inactive). The inhibition (commonly the relative decrease from the control value, in per cent) was -30.3% (inactive) in test [9] (at 0.5 µM, stronger effect = higher value); -32.3% in test [9] (measured here: combination with BGB IC20, at 0.005 µM); -17.1% in test [9] (measured here: combination with BGB IC40, at 0.005 µM); -23.8% in test [9] (setting [22]); -32.5% in test [9] (measured here: combination with cisplatin, at 0.5 µM, stronger effect = higher value); 34.4% in [9] (measured here: combination with cisplatin, at 5 µM, stronger effect = higher value). Besides, the inhibition was 22.1% in [10] (BGB combo, at 5 µM); -14.7% (inactive) in test [10] (at 0.5 µM); 36.7% in test [10] (cisplatin combo, at 5 µM); 2.4% in test [10] (measured here: with BGB IC20 combination, at 0.5 µM); -16.7% in [10] (measured here: with cisplatin IC20 combination, at 0.5 µM); 48% in test [10] (single agent, at 5 µM). The inhibition is 16.5% in test [11] (BGB IC20 combo, at 0.005 µM); -7.12% in [11] (BGB IC40 combo, at 0.005 µM); 33.8% in test [11] (BGB IC40 combo, at 0.05 µM); -22.9% (inactive) in [11] (at 0.5 µM); 31.4% in [11] (cisplatin combo, at 0.05 µM); -18.9% in [11] (cisplatin combo, at 0.5 µM). The inhibition in test [11] (cisplatin combo, at 5 µM) was -28.5%; in [11] (measured here: 5 uM single agent, at 5 µM), 9.62%; in test [12] (at 0.5 µM) it was -18.1% (inactive); in test [12] (setting [22]), -48.9%; in test [12] (measured here: combination with cisplatin, at 0.5 µM), -43.1%; in [12] (measured here: combination with cisplatin, at 5 µM), -31%. Besides, the inhibition in [13] (at 0.5 µM) was -9.93% (inactive); in test [13] (measured here: with BGB IC20, at 0.5 µM), -10.4%; in test [13] (measured here: with BGB IC20, at 5 µM), 14.1%; in test [13] (measured here: with cisplatin IC20, at 0.5 µM), -18.2%; in test [13] (measured here: with cisplatin IC20, at 5 µM), 0.987%; in [13] (single agent, at 5 µM), 24.3%. Moreover, the inhibition in [14] (at 0.5 µM) was -47.6% (inactive); in test [14] (measured here: combination with BGB at IC20, at 0.5 µM), -10.4%; in [14] (measured here: combination with cisplatin at IC20, at 0.5 µM) it was -126%; in test [15] (at 0.5 µM), 1.82% (inactive); in test [15] (measured here: combo with BGB at IC20, at 0.5 µM), -13.1%; in test [15] (measured here: combo with cisplatin at IC20, at 0.5 µM), 15.3%.
